The whole screen tested about 310,000 compounds, of which about 3,600 (1.2%) were called active.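 The calls were made as follows: active = ratio plate-corrected score three or more library SD toward inhibition, starting fluorescence score within five deviations; inactive = the rest.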 Only a selection was taken, and actives are over-represented in it overall.

For the assay, the target named is Anoctamin-1 (Mus musculus) (UniProt Q8BHY3). Kind of assay: TMEM16A chloride channel inhibitors, primary screen, cell-based, HTS (AID 588511).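 As to normalized B-score (activity score, 25-100; higher = stronger inhibition): score derived from kinetic fluorescence span divided by baseline fluorescence per well.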 The following applies: HEK293 TMEM16A/YFP iodide influx fluorescence, ionomycin; at 10 µM.
Chain of Anoctamin-1 (Mus musculus) (Q8BHY3 whole entry, looked up): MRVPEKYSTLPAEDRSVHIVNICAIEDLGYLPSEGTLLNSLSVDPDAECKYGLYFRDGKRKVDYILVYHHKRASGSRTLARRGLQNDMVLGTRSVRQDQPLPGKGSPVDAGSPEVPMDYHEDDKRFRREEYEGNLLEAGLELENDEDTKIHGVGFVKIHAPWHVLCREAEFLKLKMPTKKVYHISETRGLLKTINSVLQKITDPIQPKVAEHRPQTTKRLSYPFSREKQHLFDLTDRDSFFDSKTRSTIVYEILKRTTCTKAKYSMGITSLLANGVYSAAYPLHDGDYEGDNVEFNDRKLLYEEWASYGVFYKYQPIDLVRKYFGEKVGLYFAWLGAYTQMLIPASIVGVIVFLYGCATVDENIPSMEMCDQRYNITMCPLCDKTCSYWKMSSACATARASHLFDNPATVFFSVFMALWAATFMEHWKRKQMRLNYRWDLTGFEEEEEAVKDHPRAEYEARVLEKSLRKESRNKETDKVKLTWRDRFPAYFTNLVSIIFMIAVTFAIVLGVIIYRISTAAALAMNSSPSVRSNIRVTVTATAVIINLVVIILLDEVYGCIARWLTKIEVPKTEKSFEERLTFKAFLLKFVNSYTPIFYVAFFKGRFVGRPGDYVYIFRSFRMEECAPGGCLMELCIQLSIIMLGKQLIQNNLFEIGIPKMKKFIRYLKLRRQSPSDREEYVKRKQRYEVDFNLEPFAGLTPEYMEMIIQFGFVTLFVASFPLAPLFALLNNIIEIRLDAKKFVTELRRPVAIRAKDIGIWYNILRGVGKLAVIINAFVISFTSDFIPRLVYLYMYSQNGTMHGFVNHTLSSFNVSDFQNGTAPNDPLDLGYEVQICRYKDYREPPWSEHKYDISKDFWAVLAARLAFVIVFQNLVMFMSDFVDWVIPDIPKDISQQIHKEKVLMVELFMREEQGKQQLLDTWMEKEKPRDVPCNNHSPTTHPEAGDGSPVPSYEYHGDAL
As to `CCOC(=O)N/N=C1\CC(C)S(=O)(=O)c2ccc(Cl)cc21` (stereo not drawn), the normalized B-score (activity score, 25-100; higher = stronger inhibition) entry is “inactive”.
As to `Cc1cn(C2OC[C@@H](O)[C@@H]2CO)c(=O)[nH]c1=O` (stereo partly drawn), the normalized B-score (activity score, 25-100; higher = stronger inhibition) entry was “inactive”.
With `COc1ccc(CN2CCNC(=O)C2CC(=O)N(C)Cc2ccccn2)cc1OC` (stereo not drawn), the normalized B-score (activity score, 25-100; higher = stronger inhibition) result was “inactive”.
With `O=C(C1CCN(Cc2ccc(Cl)cc2)CC1)N1CCN(Cc2ccc3c(c2)OCO3)CC1`, the normalized B-score (activity score, 25-100; higher = stronger inhibition) entry was “inactive”.
On to `CCN1CCN(c2cc3nc(C)n(Cc4ccccc4)c(=O)c3cc2NC(=O)c2ccccc2F)CC1`, for which the normalized B-score (activity score, 25-100; higher = stronger inhibition) result is “inactive”.
As for `COc1cccc(CNS(=O)(=O)c2ccc3c(c2)CC(C)N3C(=O)C2CCC2)c1` (stereo not drawn), the normalized B-score (activity score, 25-100; higher = stronger inhibition) was 100 (active).
In the case of `COc1ccccc1C1C2=C(COC2=O)Nc2cc3c(cc21)OCO3` (stereo not drawn), the normalized B-score (activity score, 25-100; higher = stronger inhibition) entry is “inactive”.
For `CN(C)S(=O)(=O)c1ccc(Oc2ccc(S(=O)(=O)N(C)C)cc2)cc1`, the normalized B-score (activity score, 25-100; higher = stronger inhibition) entry is “inactive”.
As for `CSc1ncc(Sc2ccccc2)c(C(=O)O)n1`, the normalized B-score (activity score, 25-100; higher = stronger inhibition) result is “inactive”.
With `Oc1c(Cl)cc(Cl)c(Cl)c1Cc1c(O)c(Cl)cc(Cl)c1Cl` the figure was 100 (active); with `O=c1c(-c2cccc(Cl)c2)c[nH]n1-c1ccccc1`, “inactive”.
With `Cc1c(C(=O)OCC(=O)N2CCCC2=O)oc2ccccc12`, the normalized B-score (activity score, 25-100; higher = stronger inhibition) entry was “inactive”.
Consider `Cc1cc([N+](=O)[O-])ccc1NC1CCCC1`, for which the normalized B-score (activity score, 25-100; higher = stronger inhibition) entry was “inactive”.
As to `Cc1ccccc1Cn1c(=O)[nH]c2ccccc21`, the normalized B-score (activity score, 25-100; higher = stronger inhibition) result is “inactive”.
As for `O=C(CN1C(=O)/C(=C/c2ccccc2F)Sc2ccccc21)NCc1cccnc1`, the normalized B-score (activity score, 25-100; higher = stronger inhibition) was 100 (active).
For the molecule `Cc1cnc(C)c(N2CCN(C(=O)C3CCC(=O)N(CCc4cccc(F)c4)C3)CC2)n1` (stereo not drawn), the normalized B-score (activity score, 25-100; higher = stronger inhibition) result was “inactive”.
Regarding `CCCc1ccc(OCC(=O)NNC(=S)NC(=O)c2ccco2)cc1`, the normalized B-score (activity score, 25-100; higher = stronger inhibition) result was “inactive”.
As for `COc1ccc(CCNC(=O)C(=O)NCC2OCCN2S(=O)(=O)c2ccc(F)cc2)cc1OC` (stereo not drawn), the normalized B-score (activity score, 25-100; higher = stronger inhibition) entry is “inactive”.
In the case of `CCN(Cc1ccccc1)C(=O)CN1C(=S)NC(C)(C)CC1C` (stereo not drawn), the normalized B-score (activity score, 25-100; higher = stronger inhibition) entry was “inactive”.
Then `CCCn1c(C(C)Nc2nc(-c3ccc(C)cc3)cs2)nc2cc(Cl)c(N3CCCCC3)cc21` (stereo not drawn), with “inactive”.
As for `O=C(Nc1ccccc1C(=O)NCC1CCCO1)c1ccccc1F` (stereo not drawn), the normalized B-score (activity score, 25-100; higher = stronger inhibition) result was “inactive”.
As to `CC(C)NC(=O)/C(C#N)=C\c1ccc(N(C)C)c(Br)c1`, the normalized B-score (activity score, 25-100; higher = stronger inhibition) entry is “inactive”.
`Cc1ccc(CNC(=O)C2CCCN2C(=O)NCc2ccccc2)cc1` (stereo not drawn): the normalized B-score (activity score, 25-100; higher = stronger inhibition) result is “inactive”.
As to `COc1cc(NC(=O)c2ccc(-c3csc(C)n3)cc2)c(OC)cc1Cl`, the normalized B-score (activity score, 25-100; higher = stronger inhibition) entry was “inactive”.
As to `Cc1nc(CNS(=O)(=O)c2ccc(Oc3ccccc3)cc2)cs1`, the normalized B-score (activity score, 25-100; higher = stronger inhibition) is 100 (active).
As to `S=C(NN=C1CCN(Cc2ccccc2)CC1)NC1CCCCC1`, the normalized B-score (activity score, 25-100; higher = stronger inhibition) entry is “inactive”.
Regarding `Cc1ccc(S(=O)(=O)c2ccc(Oc3ccccc3)cc2)cc1`, the normalized B-score (activity score, 25-100; higher = stronger inhibition) is 100 (active).
On to `COc1cccc(CNCCc2c[nH]c3ccccc23)c1OCc1ccccc1F`, for which the normalized B-score (activity score, 25-100; higher = stronger inhibition) is 100 (active).

Values taken from PubChem BioAssay AID588511 (Johns Hopkins Ion Channel Center, 2011).
